# PubChem BioAssay (EPA / NIEHS)
# Inconclusive results are not listed. Activity calls are given as the source filed them. Rule for the calls, unless noted: active = hit-call score of the fitted dose curve at least 0.9, where 1 is the maximum; inconclusive = response in the unintended direction; inactive = score below 0.9.
# Assays:
# [1] = ATG_CRE_CIS: Attagene CIS-FACTORIAL HepG2 Assay for human cAMP Responsive Element (CRE) binding protein 3 (AID 2282926; active = hit-call score of the fitted dose curve at least 0.9, where 1 is the maximum; inactive = score below 0.9); details: HepG2 CRE cis-reporter, Attagene multiplexed mRNA; actives raise or lower the signal
# Outline: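 HepG2 cells transiently transfected with a multiplexed reporter library (CRE-driven unit among them) were dosed for 24 h. Reporter mRNA was quantified by RT-PCR, fluorescent labelling, HpaI digestion and capillary electrophoresis, with bidirectional fitting against DMSO baseline.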
# [2] = biological target: CCAAT/enhancer-binding protein beta (Homo sapiens) (UniProt P17676); experiment: ATG_C_EBP_CIS: Attagene CIS-FACTORIAL HepG2 Assay for human CCAAT/Enhancer Binding Protein (C/EBP) beta (AID 2282927; active = hit-call score of the fitted dose curve at least 0.9, where 1 is the maximum; inactive = score below 0.9); details: HepG2 Attagene cis-factorial transcription factor reporter; actives raise or lower the signal
# Sequence of CCAAT/enhancer-binding protein beta (Homo sapiens) (P17676 whole entry, looked up): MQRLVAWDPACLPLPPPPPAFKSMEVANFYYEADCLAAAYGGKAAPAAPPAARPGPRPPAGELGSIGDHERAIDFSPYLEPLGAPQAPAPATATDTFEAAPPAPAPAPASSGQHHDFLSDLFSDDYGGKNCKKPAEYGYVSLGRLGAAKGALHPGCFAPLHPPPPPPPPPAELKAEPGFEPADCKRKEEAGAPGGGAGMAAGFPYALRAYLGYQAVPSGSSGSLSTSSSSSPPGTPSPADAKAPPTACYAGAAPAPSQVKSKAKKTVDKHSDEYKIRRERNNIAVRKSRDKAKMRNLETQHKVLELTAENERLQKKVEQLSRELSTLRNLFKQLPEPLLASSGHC
# Outline: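 HepG2, transient MRTU transfection, 24 h treatment. RT-PCR plus CE fluorescence; DMSO negative control, bidirectional fit.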
# [3] = ATG_CMV_CIS: Attagene CIS-FACTORIAL HepG2 Assay for human CMV (Internal Marker) (AID 2282928; active = hit-call score of the fitted dose curve at least 0.9, where 1 is the maximum; inactive = score below 0.9;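 note: endpoint acts as a background internal control marker rather than a target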); details: HepG2 CMV promoter reporter, transcription factor profiling; actives raise or lower the signal
# Outline: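 After transient transfection of HepG2 with reporter transcription units driven by cis-regulatory promoters, cells receive test chemical for 24 h. Labeled reporter amplicons, digested with HpaI, are sized and quantified by capillary electrophoresis against DMSO.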
# [4] = ATG_DR4_LXR_CIS: Attagene CIS-FACTORIAL HepG2 Assay for human Liver X Receptor (LXR), DR4 submotif (AID 2282929; active = hit-call score of the fitted dose curve at least 0.9, where 1 is the maximum; inactive = score below 0.9); details: HepG2 Attagene DR4 cis-reporter, mRNA transcription; actives raise or lower the signal
# Outline: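 Fluorescence intensity of labelled reporter cDNA fragments, separated by capillary electrophoresis, gives the signal. HepG2 cells bearing cis-regulated reporter constructs were treated 24 h; activity fitted bidirectionally relative to DMSO negative control.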
# [5] = ATG_AP_2_CIS: Attagene CIS-FACTORIAL HepG2 Assay for human Activator Protein 2 (AP-2) (AID 2282932; active = hit-call score of the fitted dose curve at least 0.9, where 1 is the maximum; inactive = score below 0.9); details: HepG2 AP-2 cis-reporter, Attagene transcription factor profiling; actives raise or lower the signal
# Outline: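 Multiplexed mRNA reporter assay in HepG2: cis-regulated units report endogenous factor activity after 24 h treatment. Fluorescence from capillary electrophoresis of RT-PCR products gives the signal, with DMSO as baseline.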
# [6] = ATG_E_Box_CIS: Attagene CIS-FACTORIAL HepG2 Assay for human Enhancer Box (E-box) (AID 2282936; active = hit-call score of the fitted dose curve at least 0.9, where 1 is the maximum; inactive = score below 0.9); details: HepG2 E-box cis-reporter transcription, actives raise or lower the signal
# Outline: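 First, HepG2 cells receive multiple cis-regulated reporter constructs by transient transfection. Next, chemicals are applied for 24 h. Finally, reporter mRNA is quantified via RT-PCR and capillary electrophoresis, with DMSO as baseline.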
# [7] = ATG_EGR_CIS: Attagene CIS-FACTORIAL HepG2 Assay for human Early Growth Response 1 (EGR1) (AID 2282938; active = hit-call score of the fitted dose curve at least 0.9, where 1 is the maximum; inactive = score below 0.9); details: HepG2 Attagene CIS-FACTORIAL EGR reporter mRNA; actives raise or lower the signal
# Outline: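 Activity is taken as induction or loss of reporter mRNA versus DMSO, fitted bidirectionally. Transcripts from cis-regulated reporter units in transiently transfected HepG2 were measured after 24 h by RT-PCR with capillary electrophoresis.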
# [8] = ATG_M_19_CIS: Attagene CIS-FACTORIAL HepG2 Assay for M19 Transcription Factor (Internal Marker) (AID 2282939; active = hit-call score of the fitted dose curve at least 0.9, where 1 is the maximum; inactive = score below 0.9); details: HepG2 Attagene CIS-FACTORIAL M19 internal marker reporter; actives raise or lower the signal
# Outline: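 Following a 24 h exposure, RNA from transfected HepG2 cells was reverse-transcribed, PCR-amplified with reporter-specific primers, end-labelled with 6-FAM and HpaI-digested before capillary separation. Values represent gain or loss versus DMSO.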
# [9] = ATG_Ets_CIS: Attagene CIS-FACTORIAL HepG2 Assay for human Erythroblast Transformation Specific (ETS) (AID 2282941; active = hit-call score of the fitted dose curve at least 0.9, where 1 is the maximum; inactive = score below 0.9); details: HepG2 ETS cis-reporter transcription, actives raise or lower the signal
# Outline: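 Human HepG2 hepatoma cells were transiently transfected with promoter-driven reporter constructs and treated for 24 hours. Reporter transcripts were quantified by RT-PCR with fluorescent primer extension; bidirectional curve fitting used DMSO as reference.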
# [10] = biological target: Hepatocyte nuclear factor 3-beta (Homo sapiens) (UniProt Q9Y261); experiment: ATG_FoxA2_CIS: Attagene CIS-FACTORIAL HepG2 Assay for human Forkhead box A2 (FOXA2) (AID 2282942; active = hit-call score of the fitted dose curve at least 0.9, where 1 is the maximum; inactive = score below 0.9); details: HepG2 cis-reporter transcription factor activity, 24 h; actives raise or lower the signal
# Sequence of Hepatocyte nuclear factor 3-beta (Homo sapiens) (Q9Y261 whole entry, looked up): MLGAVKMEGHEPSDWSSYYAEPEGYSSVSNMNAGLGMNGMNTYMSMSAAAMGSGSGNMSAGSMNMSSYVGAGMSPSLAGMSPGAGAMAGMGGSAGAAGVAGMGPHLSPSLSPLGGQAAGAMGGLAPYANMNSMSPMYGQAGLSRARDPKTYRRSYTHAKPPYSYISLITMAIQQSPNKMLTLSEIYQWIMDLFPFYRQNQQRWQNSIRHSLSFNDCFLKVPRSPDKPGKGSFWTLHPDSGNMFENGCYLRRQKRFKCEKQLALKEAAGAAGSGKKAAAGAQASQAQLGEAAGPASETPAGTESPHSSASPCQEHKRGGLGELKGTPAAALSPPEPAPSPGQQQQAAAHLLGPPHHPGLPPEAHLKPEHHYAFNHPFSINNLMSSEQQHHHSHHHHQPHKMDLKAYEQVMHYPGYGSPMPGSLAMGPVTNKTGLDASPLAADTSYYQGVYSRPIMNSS
# Outline: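 Reporter transcript induction is measured by fluorescence after capillary electrophoresis of RT-PCR products from HepG2 cells exposed 24 h. Cis-regulated reporter units report endogenous factor activity; curves fitted both directions against DMSO.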
# [11] = ATG_FoxO_CIS: Attagene CIS-FACTORIAL HepG2 Assay for human Forkhead box O (FoxO) (AID 2282943; active = hit-call score of the fitted dose curve at least 0.9, where 1 is the maximum; inactive = score below 0.9); details: HepG2 Attagene cis-reporter, FoxO element, mRNA; actives raise or lower the signal
# Outline: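 Transfected HepG2 reporter cells exposed to test chemical for 24 h; reporter RNA measured by reverse transcription, PCR and fluorescent capillary electrophoresis; curves fitted for increases and decreases against DMSO.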
# [12] = ATG_GATA_CIS: Attagene CIS-FACTORIAL HepG2 Assay for human GATA Binding Protein (AID 2282944; active = hit-call score of the fitted dose curve at least 0.9, where 1 is the maximum; inactive = score below 0.9); details: HepG2 GATA cis-element reporter, Attagene multiplex mRNA; actives raise or lower the signal
# Outline: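 DMSO serves as negative control and baseline for bidirectional fitting of reporter mRNA changes. HepG2 cells bearing transiently transfected cis-promoter reporters were exposed 24 h; transcripts detected via RT-PCR and capillary electrophoresis.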
# [13] = ATG_M_32_CIS: Attagene CIS-FACTORIAL HepG2 Assay for M32 Transcription Factor (Internal Marker) (AID 2282949; active = hit-call score of the fitted dose curve at least 0.9, where 1 is the maximum; inactive = score below 0.9;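 note: background control marker of the multiplexed CIS panel rather than a real target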); details: HepG2 Attagene cis-factorial M32 reporter, mRNA; actives raise or lower the signal
# Outline: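 Internal background marker read-out: RT-PCR/capillary electrophoresis fluorescence of reporter transcripts from transiently transfected HepG2 cells after 24 h chemical exposure. Activity fitted bidirectionally relative to DMSO negative control.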
# [14] = ATG_M_06_CIS: Attagene CIS-FACTORIAL HepG2 Assay for M06 Transcription Factor (Internal Marker) (AID 2282950; active = hit-call score of the fitted dose curve at least 0.9, where 1 is the maximum; inactive = score below 0.9); details: HepG2 Attagene CIS-FACTORIAL M06 internal marker reporter; actives raise or lower the signal
# Outline: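 Fluorescence-labelled RT-PCR products from cis-promoter reporter units, cut with HpaI and resolved by capillary electrophoresis, give the signal. Cells are human HepG2, dosed for 24 h. Serves as background control, fitted relative to DMSO.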
# [15] = ATG_PXRE_CIS: Attagene CIS-FACTORIAL HepG2 Assay for human Pregnane X Receptor Element (PXRE) (AID 2282957; active = hit-call score of the fitted dose curve at least 0.9, where 1 is the maximum; inactive = score below 0.9); details: HepG2 Attagene CIS-FACTORIAL PXRE reporter, mRNA; actives raise or lower the signal
# Outline: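 HepG2 cells transiently transfected with cis-regulated multiple reporter transcription units; endogenous factor activity measured as reporter mRNA 24 h after dosing. RT-PCR, fluorescent primer extension, HpaI digestion, capillary electrophoresis; bidirectional fit versus DMSO baseline.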
# [16] = ATG_Sox_CIS: Attagene CIS-FACTORIAL HepG2 Assay for human SRY-box transcription factor (SOX) (AID 2282960; active = hit-call score of the fitted dose curve at least 0.9, where 1 is the maximum; inactive = score below 0.9); details: HepG2 Attagene cis-factorial SOX reporter, mRNA; actives raise or lower the signal
# Outline: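 Measures mRNA induction of a SOX1-associated reporter in HepG2 after 24 h dosing. Fluorescently labelled RT-PCR fragments are separated by capillary electrophoresis, and gain or loss relative to DMSO control is fitted.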
# [17] = biological target: Transcription factor Sp1 (Homo sapiens) (UniProt P08047); experiment: ATG_Sp1_CIS: Attagene CIS-FACTORIAL HepG2 Assay for human Specificity Protein 1 (Sp1) (AID 2282961; active = hit-call score of the fitted dose curve at least 0.9, where 1 is the maximum; inactive = score below 0.9); details: HepG2 Sp1 cis-reporter transcription, actives raise or lower the signal
# Sequence of Transcription factor Sp1 (Homo sapiens) (P08047 whole entry, looked up): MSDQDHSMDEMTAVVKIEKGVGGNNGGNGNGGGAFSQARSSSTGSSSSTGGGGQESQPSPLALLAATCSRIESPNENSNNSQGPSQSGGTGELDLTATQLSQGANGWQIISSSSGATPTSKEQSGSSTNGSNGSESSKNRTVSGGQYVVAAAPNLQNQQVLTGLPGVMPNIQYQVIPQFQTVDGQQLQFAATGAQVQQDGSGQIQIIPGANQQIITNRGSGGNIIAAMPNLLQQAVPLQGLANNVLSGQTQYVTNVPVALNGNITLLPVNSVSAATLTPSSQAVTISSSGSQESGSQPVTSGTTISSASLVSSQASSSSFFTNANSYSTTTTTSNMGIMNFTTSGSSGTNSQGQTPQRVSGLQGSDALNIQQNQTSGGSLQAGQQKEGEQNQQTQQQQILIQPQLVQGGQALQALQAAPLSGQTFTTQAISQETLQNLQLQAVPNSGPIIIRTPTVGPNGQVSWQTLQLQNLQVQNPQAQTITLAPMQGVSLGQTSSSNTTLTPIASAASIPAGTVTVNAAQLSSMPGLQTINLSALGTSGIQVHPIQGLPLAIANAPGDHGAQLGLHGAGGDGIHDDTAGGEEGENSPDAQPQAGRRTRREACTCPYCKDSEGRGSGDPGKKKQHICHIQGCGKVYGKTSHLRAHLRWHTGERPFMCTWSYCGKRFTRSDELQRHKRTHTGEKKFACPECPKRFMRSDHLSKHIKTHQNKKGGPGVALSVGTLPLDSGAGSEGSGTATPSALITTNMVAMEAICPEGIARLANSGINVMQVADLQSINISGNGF
# Outline: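 Cells: HepG2, transiently transfected with cis-regulated multiplexed reporters. Exposure: 24 h. Detection: reporter transcripts amplified, fluorescently labeled, restriction-digested and sized by capillary electrophoresis. Analysis: bidirectional fit relative to DMSO.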
# [18] = ATG_SREBP_CIS: Attagene CIS-FACTORIAL HepG2 Assay for human Sterol Regulatory Element Binding (SREBP) (AID 2282962; active = hit-call score of the fitted dose curve at least 0.9, where 1 is the maximum; inactive = score below 0.9); details: HepG2 Attagene cis-factorial SREBP reporter, mRNA; actives raise or lower the signal
# Outline: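 mRNA induction of transfected cis-promoter reporters in HepG2 cells, 24 h post-dose. Detection: RT-PCR with 6-FAM-labelled products, HpaI digest, capillary electrophoresis. DMSO served as negative control and baseline.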
# [19] = biological target: Signal transducer and activator of transcription 3 (Homo sapiens) (UniProt P40763); experiment: ATG_STAT3_CIS: Attagene CIS-FACTORIAL HepG2 Assay for human Signal Transducer and Activator of Transcription 3 (STAT3) (AID 2282963; active = hit-call score of the fitted dose curve at least 0.9, where 1 is the maximum; inactive = score below 0.9); details: HepG2, Attagene cis-factorial STAT3 reporter transcription; actives raise or lower the signal
# Sequence of Signal transducer and activator of transcription 3 (Homo sapiens) (P40763 whole entry, looked up): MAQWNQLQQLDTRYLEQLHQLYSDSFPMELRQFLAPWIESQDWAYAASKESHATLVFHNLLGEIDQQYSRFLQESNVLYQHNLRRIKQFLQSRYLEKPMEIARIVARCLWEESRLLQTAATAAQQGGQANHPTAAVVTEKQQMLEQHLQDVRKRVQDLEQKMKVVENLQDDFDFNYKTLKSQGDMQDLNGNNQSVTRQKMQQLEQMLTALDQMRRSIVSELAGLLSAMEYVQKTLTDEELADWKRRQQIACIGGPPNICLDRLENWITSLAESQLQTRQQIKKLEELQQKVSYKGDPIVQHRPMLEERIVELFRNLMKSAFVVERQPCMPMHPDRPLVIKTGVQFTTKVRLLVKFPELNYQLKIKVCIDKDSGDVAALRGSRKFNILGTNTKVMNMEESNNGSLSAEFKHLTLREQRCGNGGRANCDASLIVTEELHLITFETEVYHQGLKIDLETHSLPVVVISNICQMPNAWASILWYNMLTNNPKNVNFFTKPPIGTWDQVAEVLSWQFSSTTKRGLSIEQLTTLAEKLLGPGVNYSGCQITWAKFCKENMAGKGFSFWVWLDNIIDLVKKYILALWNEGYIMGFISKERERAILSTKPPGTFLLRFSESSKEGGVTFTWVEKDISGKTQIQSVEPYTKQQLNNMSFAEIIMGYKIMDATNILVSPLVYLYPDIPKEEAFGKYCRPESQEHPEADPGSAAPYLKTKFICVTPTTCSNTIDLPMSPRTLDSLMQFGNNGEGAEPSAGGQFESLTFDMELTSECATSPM
# Outline: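 Values derive from bidirectional fits relative to DMSO of reporter mRNA levels, measured by RT-PCR with capillary electrophoresis, in HepG2 cells carrying transiently transfected cis-regulated reporter units and exposed 24 h.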
# [20] = biological target: Androgen receptor (Homo sapiens) (UniProt P10275); experiment: ATG_AR_TRANS: Attagene TRANS-FACTORIAL HepG2 Assay for human Androgen Receptor (AR) (AID 2282973); details: HepG2 Attagene TRANS-FACTORIAL AR reporter transcription
# Sequence of Androgen receptor (Homo sapiens) (P10275 whole entry, looked up, the tested form may be a part): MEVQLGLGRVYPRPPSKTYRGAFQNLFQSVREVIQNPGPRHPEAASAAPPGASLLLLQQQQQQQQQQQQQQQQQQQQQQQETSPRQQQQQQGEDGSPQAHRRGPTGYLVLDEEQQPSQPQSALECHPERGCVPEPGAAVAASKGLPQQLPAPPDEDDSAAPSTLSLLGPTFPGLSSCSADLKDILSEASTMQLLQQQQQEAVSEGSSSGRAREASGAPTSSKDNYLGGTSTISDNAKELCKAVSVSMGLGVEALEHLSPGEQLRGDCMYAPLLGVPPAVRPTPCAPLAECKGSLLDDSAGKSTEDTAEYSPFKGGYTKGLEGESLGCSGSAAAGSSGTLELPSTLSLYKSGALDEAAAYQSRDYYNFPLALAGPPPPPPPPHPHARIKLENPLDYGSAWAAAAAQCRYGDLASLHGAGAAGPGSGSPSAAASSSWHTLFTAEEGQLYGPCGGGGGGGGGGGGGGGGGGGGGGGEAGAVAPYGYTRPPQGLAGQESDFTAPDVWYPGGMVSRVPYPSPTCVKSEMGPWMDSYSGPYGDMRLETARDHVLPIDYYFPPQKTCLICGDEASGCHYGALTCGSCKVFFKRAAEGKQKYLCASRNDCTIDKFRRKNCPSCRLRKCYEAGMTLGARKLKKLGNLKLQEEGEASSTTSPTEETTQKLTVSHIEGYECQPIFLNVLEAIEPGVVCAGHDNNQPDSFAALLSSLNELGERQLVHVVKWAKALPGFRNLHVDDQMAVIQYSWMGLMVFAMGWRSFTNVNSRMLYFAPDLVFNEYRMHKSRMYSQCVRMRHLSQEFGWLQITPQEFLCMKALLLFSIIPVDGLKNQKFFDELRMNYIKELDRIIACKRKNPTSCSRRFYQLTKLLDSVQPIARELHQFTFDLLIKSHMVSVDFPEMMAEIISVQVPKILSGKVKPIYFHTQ
# Outline: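 HepG2 cells transiently transfected with multiplexed GAL4-UAS reporter units and chimeric NR-Gal4 fusion; 24 h compound exposure. Reporter mRNA measured by RT-PCR, 6-FAM labelling, HpaI digestion and capillary electrophoresis; gain-of-signal fitted relative to DMSO baseline.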
compound,measurement,setting,value
C=C(Cl)Cl,outcome,[1],inactive
same,outcome,[2],inactive
same,outcome,[3],inactive
same,outcome,[4],inactive
same,outcome,[5],inactive
same,outcome,[6],inactive
same,outcome,[7],inactive
same,outcome,[8],inactive
same,outcome,[9],inactive
same,outcome,[10],inactive
same,outcome,[11],inactive
same,outcome,[12],inactive
same,outcome,[13],inactive
same,outcome,[14],inactive
same,AC50,[15],50.8 µM (active)
same,outcome,[16],inactive
same,outcome,[17],inactive
same,outcome,[18],inactive
same,outcome,[19],inactive
same,outcome,[20],inactive
O=C(Nc1ccccc1)c1cc([N+](=O)[O-])ccc1Cl,outcome,[20],inactive
CCC1(C)C(=O)N(Cl)C(=O)N1Cl (stereo unspecified),outcome,[20],inactive
CC(CC=O)CCCC(C)(C)O (stereo unspecified),outcome,[20],inactive
CC(=O)CC(=O)Nc1ccc(C)cc1C,outcome,[20],inactive
CCCCCCOC(=O)c1ccccc1O,outcome,[20],inactive
Cc1cc(C)c(S(=O)(=O)O)cc1N=Nc1cc(S(=O)(=O)O)c2ccccc2c1O,outcome,[20],inactive
N#CCCOCCC#N,outcome,[20],inactive
Nc1ccnc(=O)[nH]1,outcome,[20],inactive
CCCCCCOC(=O)c1ccc(O)cc1,outcome,[20],inactive
CCN(CC)c1ccc(C=O)cc1,outcome,[20],inactive
Cc1cc(C(=C2C=CC(=Nc3ccc(S(=O)(=O)O)cc3)C=C2)c2ccc(Nc3ccc(S(=O)(=O)O)cc3)cc2)cc(S(=O)(=O)O)c1N,outcome,[20],inactive
O=Nc1ccc(Nc2ccccc2)cc1,outcome,[20],inactive
C=CC(=O)OCC(CO)(COCC(COC(=O)C=C)(COC(=O)C=C)COC(=O)C=C)COC(=O)C=C,outcome,[20],inactive
C=C1C[C@H]2[C@@H]3C=C(C)C4=CC(=O)CC[C@]4(C)[C@H]3CC[C@]2(C)[C@@]1(OC(C)=O)C(C)=O,outcome,[20],inactive
CC(=O)c1ccc(S(=O)(=O)NC(=O)NC2CCCCC2)cc1,outcome,[20],inactive
CCC(C)(C)C1CCC(=O)CC1,outcome,[20],inactive
CC(=O)O[C@@H]1CC2CCC1(C)C2(C)C (stereo partly specified),outcome,[20],inactive
O=C1OC(=O)c2cc(Oc3ccc4c(c3)C(=O)OC4=O)ccc21,outcome,[20],inactive
C[C@H]1C[C@@H]2[C@H]([C@@H](O)C[C@@]3(C)[C@H]2CC[C@]3(O)C(=O)CO)[C@@]2(C)C=CC(=O)C=C12,outcome,[20],inactive
O=C1CC2CC1C1CCCC21 (stereo unspecified),outcome,[20],inactive
C=C(C)C(=O)OCCOc1ccccc1,outcome,[20],inactive
O=C(Cl)C(F)(F)C(F)(F)C(F)(F)C(F)(F)C(F)(F)C(F)(F)F,outcome,[20],inactive
CC(C)[C@@H]1CC[C@@H](C)C[C@H]1O,outcome,[20],inactive
[Cl][Bi]([Cl])([c]1ccccc1)([c]1ccccc1)[c]1ccccc1,outcome,[20],inactive
N#Cc1ccc(C(c2ccc(C#N)cc2)n2cncn2)cc1,outcome,[20],inactive
Cc1ccc(C)c(O)c1C,outcome,[20],inactive
COc1ccc(C(=O)/C(Br)=C\C(=O)O)cc1,outcome,[20],inactive
CSc1nnc(C(C)(C)C)c(=O)[nH]1,outcome,[20],inactive
COc1ccc(CCO)cc1,outcome,[20],inactive
Cc1ccc(O)cn1,outcome,[20],inactive
CCCCC(CC)COC(=O)/C=C\C(=O)OCC(CC)CCCC (stereo unspecified),outcome,[20],inactive
